# Source: paper PMC4336329 (PLoS ONE, 2015)
# Screen size: about 310,000 compounds; about 14,000 (4.5%) showed an effect of 50% or more. The effect is printed as a negative number. Shown is part of a subset that was picked to be rich in strong results.
# Target: human ether-à-go-go-related gene (hERG) potassium channel (human, UniProt Q12809)
# Test: primary screen, population patch clamp on CHO cells stably expressing hERG; higher = less effect of the substance
# 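Note: peak tail current of the secondary pulse compared with the same well before compound.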
# Sequence of human ether-à-go-go-related gene (hERG) potassium channel (Q12809 whole entry, looked up): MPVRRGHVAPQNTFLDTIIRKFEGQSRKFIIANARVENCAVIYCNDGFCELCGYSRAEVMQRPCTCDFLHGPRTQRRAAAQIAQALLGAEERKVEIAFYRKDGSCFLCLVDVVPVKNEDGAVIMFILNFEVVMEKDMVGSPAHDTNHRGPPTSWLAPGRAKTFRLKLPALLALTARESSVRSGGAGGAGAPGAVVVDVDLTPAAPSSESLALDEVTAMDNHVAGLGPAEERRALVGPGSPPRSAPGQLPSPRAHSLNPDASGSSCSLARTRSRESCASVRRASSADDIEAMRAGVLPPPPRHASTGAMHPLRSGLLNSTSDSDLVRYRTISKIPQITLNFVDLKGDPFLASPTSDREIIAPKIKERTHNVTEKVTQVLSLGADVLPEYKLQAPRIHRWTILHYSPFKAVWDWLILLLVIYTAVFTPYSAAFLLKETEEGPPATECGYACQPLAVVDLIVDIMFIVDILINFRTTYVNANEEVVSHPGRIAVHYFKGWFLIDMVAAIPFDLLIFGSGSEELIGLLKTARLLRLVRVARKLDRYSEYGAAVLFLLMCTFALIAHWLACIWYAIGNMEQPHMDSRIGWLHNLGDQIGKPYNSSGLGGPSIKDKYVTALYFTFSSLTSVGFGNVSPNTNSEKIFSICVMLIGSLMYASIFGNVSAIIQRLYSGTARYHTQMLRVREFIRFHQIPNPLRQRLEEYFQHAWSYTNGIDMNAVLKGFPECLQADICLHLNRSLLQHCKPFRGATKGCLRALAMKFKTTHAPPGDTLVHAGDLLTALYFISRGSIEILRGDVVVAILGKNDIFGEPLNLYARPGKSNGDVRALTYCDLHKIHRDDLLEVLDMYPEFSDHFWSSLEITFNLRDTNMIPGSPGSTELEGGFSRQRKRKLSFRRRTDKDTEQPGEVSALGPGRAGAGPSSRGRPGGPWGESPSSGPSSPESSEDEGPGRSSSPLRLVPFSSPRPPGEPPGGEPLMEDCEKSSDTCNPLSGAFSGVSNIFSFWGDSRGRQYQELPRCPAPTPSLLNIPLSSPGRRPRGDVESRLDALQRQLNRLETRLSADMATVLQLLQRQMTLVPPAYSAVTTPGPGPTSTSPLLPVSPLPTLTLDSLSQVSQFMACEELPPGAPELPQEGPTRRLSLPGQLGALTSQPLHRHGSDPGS
row,Structure (SMILES),"hERG current change (%, negative = inhibition) at 10uM [%]"
1,Cc1ccc(-c2noc(CCC(=O)NCC3CCCO3)n2)cc1 (stereo not drawn),2
2,Cc1cc(Cl)ccc1NC(=O)CSc1nnc(Cc2cccs2)n1Cc1ccco1,-45.3
3,O=C(CSc1nnc(-c2ccco2)o1)NCC(=O)c1ccccc1,-4.72
4,COc1ccc(N(C(C)=O)C2C=CS(=O)(=O)C2)c(OC)c1 (stereo not drawn),9.14
5,Cc1nc([N+](=O)[O-])c(SCC(N)=O)n1Cc1ccccc1,27.8
6,COc1ccc(C(=O)C2CCCN(Cc3ccon3)C2)c(OC)c1 (stereo not drawn),-53.9
7,O=C(Nc1cccc(-c2cscn2)c1)C1CCN(Cc2ccc(CO)o2)CC1,-3.02
8,CC(=O)N1CCN(C(=O)c2oc3ccccc3c2C)CC1,8.84
9,Cl.OCCN1CCN(CC(O)COCCOc2ccc(Br)cc2)CC1 (stereo not drawn),-20.2
10,O=C(c1cnsn1)N1CCC(CO)(Cc2ccc(Cl)cc2)CC1,-43.7
11,CCOc1ccc(-n2ccnc2SCC(=O)Nc2nnc(CC)s2)cc1,-11.9
12,Cc1cccn2c(=O)c(C(=O)NC3CCCCC3)c(O)nc12,31.3
13,Cc1ccc(CSc2nc3ccccc3c(=O)n2Cc2ccco2)cc1,8.42
14,CC(C)(C)c1ccc2c(c1)OC(C(=O)N/N=C/c1ccc([N+](=O)[O-])o1)CO2 (stereo not drawn),-39.2
15,O=C(Nc1cccc2ccccc12)/C(=C/c1cccc([N+](=O)[O-])c1)NC(=O)c1cccs1,-67.7
16,CCc1ccc(CN2CCC(C(=O)Nc3cccc(-c4nnc(C)s4)c3)CC2)o1,-33.6
17,CC1=CC(C)(C)Nc2ccc(Cc3ccc4c(c3)C(C)=CC(C)(C)N4)cc21,13.9
18,COc1ccc(N2CCN(C(=O)CCNC(=O)Cn3ccc4ccccc4c3=O)CC2)cc1,-8.61
19,O=C(CCNC(=O)c1ccc([N+](=O)[O-])cc1)Nc1cc(Cl)ccc1N1CCOCC1,-69.9
20,CCN(Cc1ccccc1)S(=O)(=O)c1cc(C(=O)O)ccc1OC,14.1
21,Cc1cc(C)n(-c2nc3c(c(=O)[nH]c(=O)n3C)n2CC(O)COc2ccccc2C)n1 (stereo not drawn),-31.9

row,Structure (SMILES),"hERG current change (%, negative = inhibition) at 10uM [%]"
1,CN(C)CCCN(C(=O)CCS(=O)(=O)c1ccccc1)c1nc2cc3c(cc2s1)OCO3.Cl,-60
2,Cc1cc(C(=O)COc2ccccc2[N+](=O)[O-])c(C)n1-c1cccc(S(=O)(=O)N2CCOCC2)c1,-9.82
3,CN(C)CCCN(C(=O)c1ccc(S(=O)(=O)N2CCCCCC2)cc1)c1nc2ccc(F)cc2s1.Cl,-73.1
4,COc1ccc(/C=N/Nc2nnc(Cc3ccccc3)c(=O)[nH]2)cc1,-15.1
5,O=C(c1ccncc1)N1CCN(S(=O)(=O)c2ccc(F)cc2)CC1,15.2
6,CCN(CC)c1ccc(CNc2nc3ccccc3n2CCN2CCOCC2)cc1,-79.5
7,Cc1ccc(C)c(SCC(=O)NNC(=O)c2csc(N3CCOCC3)n2)c1,-55.1
8,O=C(c1ccco1)N1CCN(C(=O)c2cnn(-c3ccc(Cl)cc3)c2C2CCNCC2)CC1,15
9,CCOc1cccc2sc(N(CCCN(C)C)C(=O)c3ccc(S(=O)(=O)N(C)Cc4ccccc4)cc3)nc12.Cl,-40.4
10,CN(C)S(=O)(=O)c1cc(NC2CC(=O)N(c3ccc(F)cc3)C2=O)ccc1Cl (stereo not drawn),-51.1
11,O=C(Nc1nnc(SCc2ccccc2Cl)s1)c1cccc([N+](=O)[O-])c1,-3.26
12,Cc1sc2ncnc(NCc3cccnc3)c2c1C,-55
13,Cc1ccc(OCC(O)CN2CCN(c3ccccn3)CC2)c(C)c1.Cl (stereo not drawn),-60.5
14,CC1=C(C(=O)OCc2ccccc2)C(c2cccc3ccccc23)NC(=O)N1CCCC(=O)O (stereo not drawn),20.8
15,Cc1ccc2c(c1)C(c1ccc(N3CCOCC3)cc1)=NNC(c1cccs1)=N2,1.66
16,O=C(Cn1c(=O)c2cccn2c2cccnc21)N1CCN(c2ccc(Cl)cc2)CC1,-47
17,COc1ccccc1CN1C[C@@H]2C[C@@H](c3cccc(O)c3)N3CCC[C@@]23C1=O,-33.6
18,CCN(CC)CCCNC(=O)c1cc(-c2ccccc2)c(N2CCCCC2)s1,-51.7
19,N#C/C(=C/c1ccc(F)cc1)S(=O)(=O)c1ccccc1,21.3
20,O=P1(Nn2cnnc2)C=C(c2ccccc2)OC(c2ccccc2)=C1,-20.8
21,CC(NC(=O)/C=C/c1ccccc1[N+](=O)[O-])C1CC2CCC1C2 (stereo not drawn),8.42

row,Structure (SMILES),"hERG current change (%, negative = inhibition) at 10uM [%]"
1,O=C1CS/C(=N/N=C/c2ccccc2)N1c1ccc(O)cc1,17.6
2,Nc1nc(SCC(=O)Nc2ccc(Oc3ccccc3)cc2)n[nH]1,-4.09
3,CCOc1cccc2sc(N(CCN(C)C)C(=O)/C=C/c3cccs3)nc12.Cl,-40.7
4,COc1ccccc1N1CCN(C(=O)CCNC(=O)Cn2ccc3ccccc3c2=O)CC1,2.62
5,CC(C)n1nc(C(=O)OCn2nnc3ccccc3c2=O)c2ccccc2c1=O,10.2
6,NC(=O)C(=O)N/N=C/c1c2ccccc2cc2ccccc12,-11.1
7,CN(C)C/C=C(\c1ccc(Br)cc1)c1cccnc1.Cl.O,-63.7
8,Cc1ccc(OCc2nnc(SCC(=O)Nc3sc(C)c(C)c3C#N)n2C)cc1,12.8
9,OC(CN1CCN(c2ccccc2)CC1)Cn1c2ccccc2c2ccccc21 (stereo not drawn),9.1
10,Cc1ccc(S(=O)(=O)N2CCC(C(=O)OCC(=O)N3CCc4ccccc43)CC2)cc1,-25.4
11,O=C(c1ccccc1)N1CCN(C(=S)NCc2ccc3c(c2)OCO3)CC1,-59.4
12,Cc1cc(Br)ccc1OCCCCN1CCC(C)CC1.O=C(O)C(=O)O,-67.9
13,Br.COc1ccc(C2=CSC3=NCCN23)cc1,-6.09
14,CCOc1cccc(CN(CC)CC2CCCN(CCc3cccc(OC)c3)C2)c1O (stereo not drawn),-66.7
15,CS(=O)(=O)N(CC(=O)N1CCN(Cc2ccccc2)CC1)c1cccc(Cl)c1,-63.8
16,COc1ccc(C2c3c(oc4ccccc4c3=O)C(=O)N2CCCN2CCOCC2)cc1 (stereo not drawn),-7.15
17,Clc1ccc(-c2csc(N3CCc4ccccc4C3)n2)cc1,14.3
18,Cc1ccc(-n2ncc3c2CCCC3NC(=O)CCc2cnn(C)c2)cc1C (stereo not drawn),7.27
19,O=C(Nn1cc(C(=O)N2CCN(c3ccccc3F)CC2)c2ccccc2c1=O)c1cnccn1,2.84
20,COc1ccccc1Cn1c(=S)[nH]c2ccccc2c1=O,32.7
21,Cc1cccc(NC(=O)c2cnn(-c3ccc(F)cc3)c2C2CCNCC2)c1C.Cl,-9.71

row,Structure (SMILES),"hERG current change (%, negative = inhibition) at 10uM [%]"
1,CC1CN(C(=O)COC(=O)c2c(Cl)cccc2Cl)CC(C)O1 (stereo not drawn),6.73
2,CC(=O)N1CCc2cc(S(=O)(=O)CCC(=O)NCc3ccco3)ccc21,12.5
3,C=CCNC(=O)c1onc(CSc2ccc(F)cc2)c1C(=O)NCCOC,-43
4,O=C(C[n+]1ccc(C(=O)NCc2ccccc2)cc1)c1ccc2c(c1)OCCO2.[Br-],12.9
5,Cc1csc(SCC(=O)Nc2sccc2C#N)n1,-0.612
6,CCOC(=O)c1[nH]c2ccccc2c1NC(=S)Nc1cccc(C)c1C,-5.81
7,COc1ccc(CCN(C)C(=O)c2ccc(C)c(S(=O)(=O)N3CCCCC3)c2)cc1OC,-20.9
8,O=C(NC1CCN(C(=O)c2cccc([N+](=O)[O-])c2)CC1)c1ccccc1,-32.8
9,O=C(c1ccccc1)N1N=C(C(F)(F)F)CC1(O)c1ccccc1 (stereo not drawn),10.6
10,Cc1ccc(C(C)NC(=O)C23CC4CC(CC(C4)C2)C3)cc1 (stereo not drawn),11.4
11,C/C(=N\Nc1ccc(S(N)(=O)=O)cc1[N+](=O)[O-])c1cccs1,25.7
12,CSc1ccc(C(=O)C2CCCN(CCCn3cccn3)C2)cc1 (stereo not drawn),-76.8
13,CCCCCN=CC1=C(O)CC(c2ccccc2)CC1=O (stereo not drawn),-6.98
14,CCOc1ccccc1N1CCN(Cc2cccc(OC)c2OC)CC1,-17
15,O=C(NCC(=O)N1CCC(Cc2ccccc2)CC1)c1ccc(Cl)cc1,-23.3
16,COc1ccc(C(=O)N2CCN(c3ccc(C(C)=O)cc3F)CC2)cc1S(=O)(=O)NC1CC1,-37.5
17,COc1cc(C(=O)N2CCC(O)(c3ccccc3)CC2)cc(OC)c1OC,14.7
18,COc1cccc(NC(=O)c2cccc(OC)c2OC)c1,-0.56
19,CN(C)S(=O)(=O)c1cccc(NC(=O)CSc2nc3c(cc2C#N)C(=O)CC(C)(C)C3)c1,-34.7
20,CCOCc1nnc(NC(=O)C2CC(=O)N(C3CCCC3)C2)s1 (stereo not drawn),4.92
21,COc1ccc(C(=O)Nc2cccc(/C=C(\CCC(=O)O)c3nc4ccccc4s3)c2)cc1,8.59
